Compound activity from PubChem BioAssay.
DAX1 inh-1 – NR0B1 (DAX1) inhibition. P51843. HEK293 Gal4-DAX1 luciferase reporter, luminescence. inhibition, % at 6.75 µM. 340,000 tested, 0.99% active. AID 504766;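 active = inhibition above the mean over all tested compounds plus 3 SD, cut at about 4.2% in these data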;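 note: 0% = DAX1-transfected cells with DMSO and 100% = empty-vector control cells with DMSO; inhibition shows as a rise in luminescence from relieved DAX1 repression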
Target sequence (P51843 207-470 limits assumed): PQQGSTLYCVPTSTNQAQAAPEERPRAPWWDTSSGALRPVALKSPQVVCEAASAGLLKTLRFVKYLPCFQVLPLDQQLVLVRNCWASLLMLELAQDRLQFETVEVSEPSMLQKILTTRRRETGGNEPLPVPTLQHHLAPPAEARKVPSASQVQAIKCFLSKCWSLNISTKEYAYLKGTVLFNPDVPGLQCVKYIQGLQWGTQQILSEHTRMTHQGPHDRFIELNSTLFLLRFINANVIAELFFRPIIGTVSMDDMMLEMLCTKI
ssDAF12 agonist – activators of S. stercoralis DAF-12 nuclear receptor. HEK293 ssDAF-12/GRIP1 lit1-tk-luc reporter, luminescence; % of 3 µM dafachronic acid response. AID 652126. activation, % at 6.8 µM. 370,000 tested, 1% active;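 active = activation above the mean over all tested compounds plus 3 SD, cut at about 0.9% in these data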;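 note: 0% = DMSO-only wells and 100% = 3 µM delta7-dafachronic acid wells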
DAX1 inh-2 – DAX1 (NR0B1) inhibition, primary screen. HEK293T StAR-luciferase reporter, SF-1/DAX-1 repression relief. inhibition, % at 6.8 µM. 370,000 tested, 1.1% active;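 active = inhibition above the mean over all tested compounds plus 3 SD, cut at about 3.6% in these data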;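 note: 0% = DAX-1 cells with DMSO and 100% = cells lacking DAX-1 with DMSO; higher inhibition means more luminescence from relief of DAX-1 repression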
hgDAF-12 ag – agonists of H. glycines DAF-12 nuclear receptor. HEK293 GAL4-hgDAF12 UAS-luciferase reporter, agonist luminescence; normalized to butyrate control. activation, % at 6.8 µM. 370,000 tested, 1.8% active;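 active = activation above a cutoff set at the mean of all screened compounds plus 3 SD, cut at about 10% in these data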;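 note: 0% = DMSO wells and 100% = sodium butyrate wells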
hcDAF12 agonist – H. contortus DAF-12 activation, primary screen; HEK293 hcDAF-12 lit1-tk-luc reporter, luminescence; 0% DMSO, 100% Δ7-dafachronic acid; activation, % at 6.8 µM; 370,000 tested, 1.4% active; AID 652067;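 active = activation above the mean of all tested compounds plus 3 SD, cut at about 5.5% in these data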;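 note: 100% = response to 3 µM Δ7-dafachronic acid high control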
Rev-erbA mod – modulates human Rev-erb alpha binding to DNA; Rev-erbα–FITC-DNA binding, fluorescence polarization, 90 min; 370,000 tested, 0.79% active; activity, % at 10 µM; AID 1259318; P20393;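 active = activity above about 14%, limit read from the data; passing the limit was not always enough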;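 note: 0% = DMSO wells with 35 nM protein and 100% = DMSO wells with 750 nM protein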
An asterisk follows results filed as active; · = not tested or not shown. Shown are actives, neighbours in structure and some others; about 4.8% of the full set was active somewhere.

SMILES	DAX1 inh-1	ssDAF12 agonist	DAX1 inh-2	hgDAF-12 ag	hcDAF12 agonist	Rev-erbA mod
CS(=O)(=O)N1CCC(C(=O)Nc2ccc3c(c2)OCO3)CC1	0	-1	0	-2	-1	-2
O=C(CSc1nc(=O)n2ccccc2n1)NCCc1ccccc1	0	0	3.9*	0	0	-8
O=C(NCc1ccc(F)cc1)c1cc2c(s1)CCCC2	7.0*	-1	-1	4	-3	6
COc1ccc(NC(=O)N(C)C[C@H]2OCc3cn(nn3)CCCC(=O)N([C@H](C)CO)C[C@@H]2C)cc1	·	-1	1	2	0	-4
CCOC(=O)c1ccccc1N/C=C/C(=O)c1ccccc1	0	0	0	5	-1	-2
CCCc1nc2ccc(Br)cn2c1Cc1ccccc1	·	-1	0	0	-1	-4
Cn1[nH]c2c(c1=O)[C@H](c1ccc(F)cc1)O[C@H](CCc1ccccc1)C2	·	-1	-1	-1	0	-9
CC(C)NC(=O)c1nc2ccccc2s1	-1	3.2*	0	1	3	-3
COc1ccc(/C=C2\SC(=S)N(CCCC(=O)Nc3ccccc3C(=O)O)C2=O)cc1OC	1	-1	0	0	6.3*	-3
COc1ccc(O)c(C(=O)CC(=O)c2ccc(F)cc2)c1	-4	1.0*	1	15*	8.1*	0
CC(C)N1Cc2nnn(Cc3ccc(F)cc3)c2-c2cc(F)ccc2S1(=O)=O	·	-1	-1	-1	-4	2
Cc1cc(C)n2nc(SCC(=O)N3CCc4ccccc43)nc2n1	0	-2	0	0	-1	0
CCC(NC(=O)c1cc(COc2ccc(Cl)cc2OC)on1)c1ccncc1 (stereo not given)	1	0	-1	12*	1	-3
CCOc1ccc(/C=C/C(=O)CCC(=O)O)cc1	5.8*	-2	3	3	1	-2
Cc1ccc(-n2c(COc3cccc(C)c3)n[nH]c2=S)cc1	4.8*	-1	1	-1	-2	-6
Cc1ccc2nc3c(c(N)c2c1)CCN3C	4	0	0	7	6.2*	4
COc1ccc(OCc2cc(C(=O)NC(C)c3csc(C)n3)no2)c(Cl)c1 (stereo not given)	0	0	1	9	1	-1
Cn1c(=O)c(=O)n(C)c2cc(S(=O)(=O)N3CCCCC3)ccc21	0	-1	0	-1	1	-3
Cc1nc(NC(=O)c2ccncc2)sc1C(=O)N(C)C	0	0	0	-1	-2	3
Fc1ccc(Cc2nnc(-c3cccs3)o2)cc1	4.3*	-1	0	7	0	-6
Cc1cc(F)ccc1C(O)c1ncc(-c2ccc3ccccc3c2)[nH]1 (stereo not given)	·	0	3.7*	-1	-1	-1
Cc1ccc(O)c(C2=Nc3ccccc3N=C(c3ccc([N+](=O)[O-])cc3)C2)c1	0	1.0*	1	6	5	3
CCn1c(=O)n(CC(=O)N2CCC(C)CC2)c(=O)c2ccccc21	·	-2	0	1	-1	-11
COC(=O)[C@H](CC(C)C)N(CCCc1cn(Cc2ccccc2)nn1)S(=O)(=O)c1ccccc1Br	·	-2	-2	2	-2	-5
CC1=C(C(=O)Nc2ccc(CC(=O)NCc3ccccc3C)cc2)SCCO1	0	0	0	2	0	-9
SMILES	DAX1 inh-1	ssDAF12 agonist	DAX1 inh-2	hgDAF-12 ag	hcDAF12 agonist	Rev-erbA mod
Cc1ccc(N=CC=C2OC(C)(C)C(C)(C)O2)cc1	-1	-2	0	4	5.7*	0
C[C@@H]1OC(C2CCCCC2)N(C)[C@H]2C[C@H]3c4cc(N5CCOCC5)ccc4CCN3C[C@@H]12 (stereo not given in full)	·	-2	1	4	1	-2
CCOC(=O)OCC(=O)C1(O)CCC2C3CCC4=CC(=O)CCC4(C)C3C(O)CC21C (stereo not given)	0	-1	1	-6	-1	-1
CCSc1ccccc1C(=O)Nc1cccnc1	4.7*	-1	1	3	-1	-3
Cc1ccc(-c2cc(-c3nnc(SCC(=O)Nc4ccc(OCc5ccccc5)cc4)n3N)[nH]n2)cc1	·	-1	-2	4	-1	-16
COc1ccc(Cn2c(C3CC3)nc3ccc(NC(=O)C4CC4)cc3c2=O)cc1	3	1	2	11*	3	4
COc1ccc(NS(=O)(=O)c2cccc(C(=O)NCC(c3ccc(OC)cc3)N3CCCCC3)c2)cc1 (stereo not given)	0	-1	2	-3	0	4
CCN(C(=O)[C@@H](C1CC1)[C@@H](O)c1ccc(C(C)=O)cc1)c1ccccc1	·	-1	0	-2	-2	-1
CCSc1ccc(-c2cccc([N+](=O)[O-])c2)nn1	0	0	2	13*	6.2*	6
C[C@]12C=CC(=O)C=C1CCC1C2[C@@H](O)C[C@@]2(C)C1CC[C@]2(O)C(=O)CO (stereo not given in full)	·	·	·	·	·	-5
CN(C)[C@@H]1C(=O)C(C(=O)NCN2CCCC2)=C(O)[C@@]2(O)C(=O)C3=C(O)c4c(O)cccc4[C@@](C)(O)[C@H]3C[C@@H]12	·	·	·	·	·	-5
CCCc1cc(=O)oc2c3c(cc(OCC(=O)N4CCC[C@H]4C(=O)O)c12)OC(C)(C)CC3	4.5*	-1	0	1	1	0
COC(=O)c1ccccc1CC1SC(N)=NC1=O (stereo not given)	1	-2	0	3	-3	1
O=C(COC(=O)CCCC1=NS(=O)(=O)c2ccccc2N1)Nc1ccc(Br)cc1	-1	-1	4.1*	-2	-2	-9
O=C(CSc1nnc(NC(=O)C2CC2)s1)Nc1ccc(F)cc1	-1	-1	0	0	1	4
CC(C)c1ccc(S(=O)(=O)N2CCN(C(=O)C3CCCCC3)CC2)cc1	0	-2	-2	-4	5.8*	2
C=CCN1C(=O)[C@H](CC(=O)N2CCN(C(=O)c3ccco3)CC2)[C@@]2(C(=O)OCC)CCCC=C12	·	-1	0	-1	-1	4
O=C(COc1cccnc1[N+](=O)[O-])c1c[nH]c2ccccc12	-1	-1	0	2	5.9*	1
CCCCNC(=O)C1CCN(S(=O)(=O)N2CCCCCC2)CC1	-1	0	0	0	5.9*	-1
Cc1ccc(NC(=O)c2cc(NC(=O)c3ccco3)ccc2N2CCOCC2)cc1Cl	-1	-1	-1	-4	-2	1
COc1cccc2sc(Nc3nnc(-c4ccccc4Cl)o3)nc12	-2	0	-5	4	3	-4
C/C(=N/NS(=O)(=O)c1ccc(Br)cc1)c1c[nH]c2ccccc12	1	0	1	1	0	-4
